The list is not random: actives were taken first. Their share in the collection is about 4%.
EWS-Fli block: EWS/Fli-driven NR0B1 reporter inhibitors, primary screen, A673 cells, NR0B1 luciferase, luminescence, MLPCN library. inhibition, % at 12.6 µM. 0.67% of 350,000 active. viability-normalised. AID 651661, 2012;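 active means mean inhibition of at least 50% after viability correction, with every replicate also passing that limit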;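 further: firefly luciferase signal divided by Alamar Blue viability fluorescence both relative to DMSO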
PAX8 inh HTS: inhibitors of PAX8-driven TPO luciferase reporter, primary screen, RMG-I cells, single concentration | SteadyGlo, 24 h | AID 652154, 2013 | 1.2% of 360,000 active | inhibition, % at 12.6 µM;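 active means mean replicate inhibition at least 60% with every replicate also reaching 60%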;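 further: luciferase light reporting Pax8 driven TPO promoter activity; plate controls were median of neutral control wells for no effect and mitoxantrone controls for full effect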
MITF act: activators of MITF-driven TRPM1 promoter reporter, primary screen, cell-based, SK-MEL-5, luciferase, single point; 0.75% of 300,000 active; AID 588334, 2011; activation, % at 12.5 µM; SK-MEL-5 TRPM1-promoter luciferase, 24 h; % of positive control, neutral wells = 0;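 active means mean activation of at least 80% with every replicate also reaching 80%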;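 further: 0% = neutral control wells and 100% = parthenolide positive control wells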
Wnt act: Wnt/beta-catenin pathway activators, primary screen, cell-based, plate reader, single point. Wnt/beta-catenin reporter cell assay, activator. activation, % at 9.35 µM. 1.2% of 300,000 active; in the data active means activation above about 30%, passing the limit was not always enough;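 further: 0% = neutral control wells and 100% = positive control wells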
esBAF inh: Bmi1 luciferase reporter increase in mESCs, primary screen, esBAF inhibitor project, mouse ES cells, Bmi1 luciferase knock-in, single point; 24 h; 100% = twice the neutral-well signal; reporter increase, % at 12.5 µM; 2% of 350,000 active; AID 602393, 2012; in the data active means activation above about 40%;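 further: 0% = median of the plate's neutral control wells and 100% = double that signal; a rise in the Bmi1 reporter signal indicates esBAF inhibition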
MITF TRPM1 inh: inhibitors of MITF-dependent TRPM1 promoter reporter, primary screen, cell-based, SK-MEL-5, single point, luciferase; SK-MEL-5 TRPM1 promoter luciferase, 24 h; inhibition, % at 12.5 µM; 0.83% of 330,000 active; AID 488899, 2010;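 active means mean inhibition across replicates of 60% or more, whatever share of single replicates reaches that level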
* hit, by the source's call; · = no result given; ! = not confirmed by another sample.

SMILES	EWS-Fli block	PAX8 inh HTS	MITF act	Wnt act	esBAF inh	MITF TRPM1 inh
CC1=Nc2ccccc2N=C(N)C1c1ccccc1 (stereo not drawn)	-7	-17	18	52*	35	-18
N#CCc1ccc(NC(=O)Nc2cccc(Cl)c2)cc1	·	·	83*	·	0	-86
O=C(C1CCC1)N1CC2(C1)[C@H](c1ccccc1)[C@@H](CO)N2CC1CCCC1	-2	·	·	·	·	·
CC1=C([N+](=O)[O-])C(c2cccc(Br)c2)C2=C(N1)c1ccccc1C2=O (stereo not drawn)	·	85*	·	-32	·	61*
CCN(CC(=O)Nc1c(F)cccc1F)C(=O)CNC(=O)c1cccs1	5	0	-11	38*	-4	12
C[C@H](CO)N1C[C@H](C)[C@@H](CN(C)C(=O)c2ccccc2)Oc2ncc(C3=CCCCC3)cc2C1=O	10	·	·	·	-6	·
C=CC[n+]1ccc(/C=C2\C=Cc3cc(C)ccc3N2CC)c2ccccc21	·	·	-82	·	-58	84*
CN(CC(=O)NCCc1ccccc1)S(=O)(=O)c1cccs1	·	·	·	1	8	-4
CC(=O)c1sc(N/N=C/c2cccc([N+](=O)[O-])c2)nc1C	-58	-56	105*	15	60*	-103
Cc1cc(C)c2c(N)c(C(=O)Nc3ccc(C)c(C)c3)sc2n1	-57	-130	126*	21	-22	-121
c1ccc(N2CCN(c3nc4cc5c(cc4s3)OCO5)CC2)cc1	·	-185	20	19	49*	-16
CN1CCN(C(=O)C[C@H]2CC[C@@H]3[C@H](COC[C@@H](O)CN3C(=O)Nc3ccc(Cl)cc3)O2)CC1	-60	-42	·	·	19	·
COc1ccc(CNc2ccc(Br)cc2)cc1	-100	-44	58	43*	·	-56
CC(C)NC(=O)N[C@H]1C=C[C@H](CC(=O)NCCCN(C)C)O[C@H]1CO	-2	-6	·	·	0	·
CN1CCN(S(=O)(=O)c2ccc(Sc3nnnn3-c3ccccc3)c([N+](=O)[O-])c2)CC1	-10	9	-86	-4	·	88*
Cc1nc2c(O)c3c(c(O)c2nc1C)C1C=CC3CC1	-5	1	-60	-6	·	63*
COc1ccc(C(=O)/C=C2\Sc3ccccc3N2C)cc1	-86	-70	8	13	·	-9
CN(C)CC(=O)N[C@H]1C=C[C@@H](CC(=O)O)O[C@@H]1CO	-2	·	·	·	·	·
COc1cc(OC)c(C#N)c(S(=O)(=O)Cc2ccccc2)c1	·	·	11	·	2	-8
CCN(CC)c1ccc2cc(C(=O)NCc3ccc(F)cc3)c(=N)oc2c1	·	-26	5	1	11	-5
Cc1ccc(S(=O)(=O)Nc2ccc3c(c2)C(=O)N([C@@H](C)CO)C[C@@H](C)[C@@H](CN(C)C(=O)Nc2cccc4ccccc24)OCCCC[C@@H](C)O3)cc1	12	68*	·	·	-3	·
Clc1cccc(-c2ccc(-c3nc4ccccn4c3NCc3ccccc3)cc2)c1	-60	-21	19	31*	50*	-14
COc1ccc(NC(=O)Nc2ccc3c(c2)C(=O)N([C@@H](C)CO)C[C@@H](C)[C@@H](CN(C)C(=O)Nc2ccc4c(c2)OCO4)O3)cc1	-12	4	·	·	2	·
COc1cc(OC)cc(-c2cc3ccccc3c(=O)o2)c1	-56	-90	40	9	48*	-40
CCN1CCN(c2ccc(Nc3ccnc4ccccc34)cc2)CC1	-1	-1	-63	-10	-5	64*
CCCn1c(=N)n(CC(=O)C(C)(C)C)c2ccccc21	·	·	·	-2	-1	2
